An excerpt weighted towards active compounds, which were near 11% of everything screened.
NS1 inh = qHTS Assay for Inhibitors of Influenza NS1 Protein Function | Potency, µM (highest dose often 46.1 µM), for the others: top-dose activity, positive = more growth | hit rate 0.4% among 270,000; calls by dose curve; further: actives are rising curves; nearly all actives have a fitted effect of over 50% in size
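Growth recovery, yeast-based: influenza A NS1 expressed in S. cerevisiae causes slow growth, and suppressors are detected by OD600. The parent strain without NS1 is used as positive control.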
Pf growth 96h = Primary qHTS for delayed death inhibitors of the malarial parasite plastid, 96 hour incubation | Potency, µM (titrated, usually from 28.7 µM), inactives show at the top dose activity change, negative = inhibition, actives largely listed as inhibitors | hit rate 6.9% among 320,000 | P. falciparum luciferase reporter growth, 96 h; further: on the % scale 0 is the no-effect control and ±100 the full control effect
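Cell-based qHTS: luciferase-tagged P. falciparum in erythrocytes (2% hematocrit, 0.05% parasitemia final) incubated with compounds for 96 hours, 37 C, 5% CO2; luciferase detection reagent then added and luminescence measured.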
Pf growth 48h = Primary qHTS for delayed death inhibitors of the malarial parasite plastid, 48 hour incubation; AID 504832, 2011; P. falciparum luciferase growth in erythrocytes, 48 h; Potency, µM (titrated, usually from 28.7 µM), inactives show top-dose activity change, negative = inhibition, hits mostly inhibitors; hit rate 5.9% among 310,000; further: on the % scale 0 is the no-effect control and ±100 the full control effect
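Luciferase-expressing P. falciparum in infected erythrocytes (2% hematocrit, 0.1% parasitemia final) in RPMI 1640/0.5% Albumax were exposed to compound for 48 hours at 37 C, 5% CO2; growth read as luminescence.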
Vaccinia mCherry = qHTS for Stage-Specific Inhibitors of Vaccinia Orthopoxvirus: mCherry Reporter Primary qHTS; Vaccinia virus mCherry reporter infection, fluorescence; Potency, µM (highest dose often 36.5 µM), inactives show at the highest dose activity change, negative = inhibition, actives largely listed as inhibitors; hit rate 0.63% among 310,000; calls by dose curve; tested in A549 cells; further: on the % scale 0 is the no-effect control and ±100 the full control effect; nearly all actives have a fitted effect of over 35% in size
HCV inh = qHTS Assay for Inhibitors of Hepatitis C Virus (HCV); Huh7.5.1 HCVcc-Cre infection, luciferase reporter, 44 h; AID 651820, 2012; Potency, µM (doses to about 41.8 µM), for inactives: top-dose activity change, negative = inhibition, actives largely listed as inhibitors; hit rate 3.4% among 340,000; further: on the % scale 0 is the no-effect control and ±100 the full control effect
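After 44 h co-culture of compound, cells and HCVcc-Cre (~0.5 moi), substrate is added for 15 min at room temperature and luciferase measured over 15 sec. Cells were seeded at 1,000/well and pre-cultured 4 h.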
VACV Venus inh = qHTS for Stage-Specific Inhibitors of Vaccinia Orthopoxvirus: Venus Reporter Primary qHTS; Vaccinia virus Venus reporter expression, fluorescence; Potency, µM (highest dose often 36.5 µM), for the others: top-dose activity change, negative = inhibition, actives largely listed as inhibitors; hit rate 0.46% among 330,000; AID 720580, 2013; calls by dose curve; tested in A549 cells; further: on the % scale 0 is the no-effect control and ±100 the full control effect; nearly all actives have a fitted effect of over 30% in size
* marks the source's active call; other numbers are inactive results; i = inactive; ? = inconclusive; . = not tested or not shown; [ ] = dose if it differs, or a comment. Unless noted, the call rests on the fitted dose curve; in most records, active means well fitted inhibition curve with a large enough effect; inconclusive means small, poorly fitted or top-dose-only effect, or another doubt; inactive means no such curve, though single readings can be large or run the other way. Potency means the concentration at half of the fitted maximal effect.

SMILES	NS1 inh	Pf growth 96h	Pf growth 48h	Vaccinia mCherry	HCV inh	VACV Venus inh
CCCCC(=O)N1CCCC(c2nc3c(nnn3Cc3cc(C)ccc3C)c(=O)[nH]2)C1 (stereo not given)	-9.7%	?	8.28µM*	-16.8%	.	-11.2%
COc1ccc2c(c1)C(=O)CCC2c1ccccc1 (stereo not given)	-40.2%	5.22µM*	-9.2%	-7.3%	-2.7%	-10.3%
O=C(ON=C1CCSCC1)c1ccccc1	.	.	.	i[1.46 µM]	-10.1%	-14.0%
CCN(Cc1cc(OC)c(OC)c(OC)c1)C(=S)Nc1cccc(SC)c1	-9.4%	10.4µM*	?	?	?	-18.6%
O=C(CSc1nc2ccccc2s1)Nc1ccc(Cl)c(S(=O)(=O)N2CCOCC2)c1	18.7%	4.65µM*	?	-16.9%	?	-27.5%
CCCCN1C(=O)N(c2nnc(C(C)(C)C)s2)C(O)C1c1ccc(C)cc1 (stereo not given)	-1.5%	10.4µM*	8.28µM*	.	?	.
Cc1nnsc1-c1c(C(=O)Oc2ccccc2)c(C)nn1-c1ccccc1	-3.6%	13.1µM*	9.28µM*	.	-17.1%	.
Cc1ccc(CNC(=O)c2ccc(N3Cc4ccccc4Oc4ncccc43)s2)cc1	.	.	.	-9.9%	.	-15.4%
CCn1c(=O)cc(SCC(=O)NCc2cccnc2)c2ccccc21	2.8%	9.28µM*	35.7%	.	-16.6%	.
Cc1ccc(S(=O)(=O)NC(=O)Nc2ccccc2)cc1	1.7%	6.57µM*	31.3%	-6.9%	8.0%	0.0%
CCc1nnc(NC(=O)C(CC)c2ccccc2)s1 (stereo not given)	-38.8%	-1.7%	-5.9%	-3.4%	19.0%	-6.8%
Cn1c(-c2sccc2OCc2ccccc2)n[nH]c1=S	17.0%	?	10.4µM*	.	22.9%	.
O=C(CN(c1ccccc1)S(=O)(=O)c1ccccc1)Nc1ccccc1C(=O)NCc1ccco1	-9.9%	156.8%	0.0%	-20.0%	?	-12.1%
O=C1N=C(N2CCCC2)S/C1=C\c1ccccc1	-4.5%	?	14.7µM*	?	6.8%	-29.3%
COc1ccc(CCNC(=O)Cc2cccs2)cc1	3.8%	69.7%	-16.7%	-10.5%	23.1%	-10.9%
Cn1c(=O)c2c(nc(NC(Cc3ccccc3)C(=O)O)n2Cc2ccccc2)n(C)c1=O (stereo not given)	11.0%	54.4%	6.57µM*	.	-5.5%	-8.3%
Cn1c(N)c(C(=O)CSc2nc3ccccc3c(=O)n2Cc2ccccc2)c(=O)n(C)c1=O	3.0%	28.0%	?	-26.4%	?	-9.5%
CCN(CC)C(=O)Nc1cnc2ccccc2c1	-0.1%	2.33µM*	50.1%	-8.5%[1.46 µM]	8.9%	-14.3%
CC(C)Cn1c(N)c(C(=O)COC(=O)c2ccccc2Cl)c(=O)n(C)c1=O	.	?	-14.8%	-0.3%	?	-18.4%
[N-]=[N+]=NCC(=O)c1c[nH]c(=O)[nH]c1=O	-10.4%	.	.	.	.	.
CC(C)(C)C(c1nc2ccccc2[nH]1)n1c(-c2cccc(S(C)(=O)=O)c2)nc2ccccc21 (stereo not given)	.	.	.	-5.6%	.	-12.0%
COc1ccc(-c2c(C#Cc3ccsc3)c3cc(-c4cccc5[nH]ccc45)ccc3n2C)cc1	.	2.33µM*	1.31µM*	?	?	-4.9%
Cc1cc(C(=O)N[C@H](c2ccccc2)[C@@]2(C)C[C@@H]2[C@@H](C)C(=O)Nc2ccc3ccccc3c2)n(C)n1	6.5%	3.7µM*	2.62µM*	-10.6%	?	?
CC(C)C[C@H]1CN([C@@H](Cc2ccccc2)CN2CCCC2CN2C(=S)NC[C@@H]2Cc2ccccc2)C(=S)N1CC1CCCCC1 (stereo not given in full)	.	.	.	-17.3%	.	-17.2%
CC(C)C[C@@H](NC(=O)[C@@H](Cc1ccccc1)NC(=O)c1cnccn1)B(O)O	.	0.0338µM*	0.12µM*	.	.	.
SMILES	NS1 inh	Pf growth 96h	Pf growth 48h	Vaccinia mCherry	HCV inh	VACV Venus inh
COc1ccc(C(=O)NC2CCN(CC(=O)NCc3cccc(OC)c3)CC2)cc1	5.0%	28.5%	7.0%	i	-8.1%	-4.9%
Cc1ccc(NC(=O)C2CC(=O)N(c3ccc4c(c3)OCCO4)C2)cc1S(=O)(=O)N(C)C (stereo not given)	.	?	?	-10.1%	?	-23.9%
COc1ccc(N(CC(=O)NCc2ccncc2)S(=O)(=O)c2ccc(C)c([N+](=O)[O-])c2)cc1	-6.0%	-0.9%	1.85µM*	.	-16.9%	.
CSc1ccc(NC(=O)[C@H]2CCCC[C@@H]2C(=O)O)cc1	-1.4%	.	.	.	.	.
CC(C)OC(=O)c1cccnc1N1CCN(c2ccc(F)cc2)CC1	-12.6%	40.3%	-3.7%	.	?	.
CCC(C)(C)n1nnnc1C(c1cccs1)N1CCc2ccccc21 (stereo not given)	-76.1%	7.6%[5.75 µM]	9.28µM*	-23.5%	-15.2%	-6.2%
COc1ccc(NC(=S)N2CCN(c3ccccn3)CC2)cc1OC	-4.6%	7.38µM*	-14.3%	i	-2.9%	-5.5%
COc1cccc(NC(=O)c2ccccc2)c1	.	83.2%	97.1%	-7.4%	?	-1.5%
CN(C(=O)CCN1C(=O)/C(=C/c2ccc(F)cc2)SC1=S)C1CCS(=O)(=O)C1 (stereo not given)	.	.	.	?	.	11.2µM*
CCC/C=C(\CCC)C(NS(=O)(=O)c1ccc(C(F)(F)F)cc1)c1ccccc1 (stereo not given)	-43.5%	7.38µM*	9.28µM*	.	-0.7%[8.37 µM]	.
CC(=O)N1CCCc2cc(S(=O)(=O)N3CCCCC3)ccc21	.	.	.	0.9%	.	-0.8%
COC(=O)c1cccnc1NC(=S)NNC(=O)c1ccncc1	-1.9%	-34.6%	.	.	-1.5%	.
Cc1nc(CC(C)C)cc(C(=O)N2CCCC(CNS(=O)(=O)c3cccs3)C2)n1 (stereo not given)	1.8%	8.28µM*	18.4%	.	-15.3%	.
O=Cc1ccc(O)c2ncccc12	-84.4%	?	6.57µM*	?	?	?
COc1ccc(NC(=O)C(C)(C)Oc2ccc(Cl)cc2)cn1	.	6.7%	26.1%	-7.0%	-21.2%	1.3%
COc1ccc(NC(=O)c2ccc(NCCCN3CCOCC3)c([N+](=O)[O-])c2)cc1	1.0%	-2.7%	?	-3.5%	12.6µM*	-27.3%
O=C(Nc1cccc2cccnc12)c1cccc2ccccc12	-5.3%	1.3%	.	-3.0%	?	-0.9%
COc1ccc(OC)c(CN2CCSCC2)c1	-4.6%	-2.3%	?	i	5.1%	-15.6%
Cc1nn(CC(N)=O)c(=O)c2ccccc12	-5.5%	2.08µM*	?	.	2.7%	-14.5%
Cc1ccc(O)c(C(=O)c2cnc(/N=C(\N)N(C)C)nc2)c1	7.8%	19.0%	7.7%	-6.4%	0.5%	-10.2%
CC1(C)CC(=O)C=C(Nc2ccccc2F)C1	2.7%	-1.0%	-13.4%	.	8.1%	-37.9%

Compound activity (PubChem BioAssay)
